Laboratory results as given in PubChem BioAssay AID485276 (Southern Research Specialized Biocontainment Screening …, 2010).
Measured potencies and affinities stand elsewhere. Activity calls are given as the source filed them. The rule behind the calls is not given here.

Experiment: antiviral efficacy against SV40, host toxicity – BSC cells, set 3, confirmation (AID 485276)

In the case of Oc1ccc(Cc2ccc(O)cc2)cc1, the outcome is reported as “inactive”.
